Assay results taken from the supplement of paper PMC12339681.
Counter-ions that a name gives are not always drawn.

What follows are molecules tested on PBMC-derived induced microglia-like cells (piMGLC) (assay: synaptosome phagocytic index relative to DMSO control (fraction of DMSO); higher = more phagocytosis). Conditions: concentration: 10 uM (2 uM for compounds listed in Table S2); pretreatment time: 24 h; assay time: 3 h.

| SMILES | synaptosome phagocytic index |
| --- | --- |
| Cc1cnc(-c2cc(N3CCN(C(=O)CCS(C)(=O)=O)CC3)ncc2Cl)c(C)c1 | 0.665 |
| CCCCCCCCCC(=O)O [Decanoic_acid] | 1.32 |
| Cc1cc(-c2nncc3c(C(C)(C)C)c(OCc4ncnn4C)nn23)no1 | 0.814 |
| FC(F)(F)c1ccc(CNc2ccc(Cc3c[nH]c4ncc(Cl)cc34)cn2)cn1 [Pexidartinib_(hydrochloride)] | 0.976 |
| CO[C@H]1C[C@@H]2CC[C@@H](C)[C@@](O)(O2)C(=O)C(=O)N2CCCC[C@H]2C(=O)O[C@H]([C@H](C)C[C@@H]2CC[C@@H](OCCO)[C@H](OC)C2)CC(=O)[C@H](C)/C=C(\C)[C@@H](O)[C@@H](OC)C(=O)[C@H](C)C[C@H](C)/C=C/C=C/C=C/1C [Everolimus] | 0.223 |
| CN(C)CCc1c[nH]c2ccc(CS(=O)(=O)N3CCCC3)cc12 [Almotriptan_(malate)] | 0.882 |
| CC(C)c1nc(CN(C)C(=O)N[C@H](C(=O)N[C@@H](Cc2ccccc2)C[C@H](O)[C@H](Cc2ccccc2)NC(=O)OCc2cncs2)C(C)C)cs1 [Ritonavir] | 0.742 |
| CC(=O)OCC(=O)[C@@]1(O)[C@H](C)C[C@H]2[C@@H]3CCC4=CC(=O)C=C[C@]4(C)[C@@]3(F)[C@@H](O)C[C@@]21C [Dexamethasone_acetate] | 0.776 |
| COc1cc(C(=O)NCc2ccc(OCCN(C)C)cc2)cc(OC)c1OC [Trimethobenzamide_hydrochloride] | 1.24 |
| CCN(CC)CC(=O)Nc1c(C)cccc1C [Lidocaine] | 0.907 |
